Screens from PubChem.
Only some compounds are listed: those with a hit (about 11% of all), similar ones and a draw of the others.
HPGD block: HPGD (human) dehydrogenase inhibition; Potency, µM, without a hit: top-dose activity change, negative = inhibition, usual class: inhibitors; purified HPGD, NADH fluorescence kinetic, PGE2 substrate; actives 4.3% (n = 150,000); P15428; AID 894; note: potency is the fitted concentration of half-maximal effect
Target sequence (P15428 whole entry, looked up): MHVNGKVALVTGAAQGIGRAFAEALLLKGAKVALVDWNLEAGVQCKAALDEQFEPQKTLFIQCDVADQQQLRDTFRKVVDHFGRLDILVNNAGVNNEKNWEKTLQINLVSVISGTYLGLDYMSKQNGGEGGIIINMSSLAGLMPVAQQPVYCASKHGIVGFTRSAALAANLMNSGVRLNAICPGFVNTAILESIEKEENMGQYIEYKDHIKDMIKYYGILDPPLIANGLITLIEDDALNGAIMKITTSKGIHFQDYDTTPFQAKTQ
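20 nM HPGD preincubated 15 min at room temperature with compound in 50 mM Tris-HCl pH 8, 0.01% Tween 20. Started with 1 mM NAD+ and 30 uM prostaglandin E2; NADH fluorescence (360/450 nm) read 5 times over 30-s intervals, last minus first.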
ALDH1A1 block: blocks purified human ALDH1A1 activity. P00352. Purified ALDH1A1, NADH fluorescence, propionaldehyde substrate. actives 7.3% (n = 220,000). Potency, µM (titrated, usually from 75.3 µM), without a hit: top-dose activity, negative = inhibition, most hits filed as inhibitors. AID 1030;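 note: potency is the fitted concentration of half-maximal effect; plate controls were no enzyme wells and a reference inhibitor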
PNC inhibitor: inhibitors of perinucleolar compartment assembly; PC3M PTB-GFP, PNC prevalence imaging, 16 h; hits give low values; actives 3.1% (n = 140,000); activity change (PNC), negative = inhibition, % at 10 µM; AID 2417;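 active = readout at or below -70, meaning at least 70% loss of cells showing the perinucleolar compartment, a nuclear body marking cancer cells; inconclusive = readout between -30 and a set limit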;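 note: plate controls were DMSO wells for no effect and camptothecin positive control wells for full effect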
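Compounds are pinned in duplicate onto adhered PC3M cells stably expressing GFP-tagged PTB and incubated 16 h at 37 C. Cells are then fixed, nuclei stained with Hoechst, and PNC-positive cells counted.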
* hit, by the source's call; ? = inconclusive; / = no result given; [ ] = another dose, or the depositor's remark. Unless noted, calls come from the whole dose curve; as a rule, active = well fitted inhibition curve with a large enough effect (not every such curve was filed as active); inconclusive = small, poorly fitted or top-dose-only effect, or another doubt; inactive = no such curve, though single readings can be large or run the other way. Unless noted, % is set by controls: 0 for no effect and ±100 for the full control effect.

SMILES	HPGD block	ALDH1A1 block	PNC inhibitor
C=CCn1c(SCCCc2ccccc2)nc2c1c(=O)[nH]c(=O)n2C	?	?	-11
O=C(CSc1nc(-c2ccco2)cc(C(F)(F)F)n1)NCCN1CCOCC1	/	5%	/
OC(Cc1ccccc1)(Cc1ccccc1)c1ccccc1	-11%	-7%[13.5 µM]	/
O=C(C[n+]1ccc(-c2nnc3n2CCC3)cc1)c1ccc(Cl)c(Cl)c1	?	1%	6
Nc1nc(SCC(=O)Nc2ccc(Oc3ccccc3)cc2)n[nH]1	?	11%	?
COc1ccc(C(=O)N2c3ccccc3CC2C)cc1OC (configuration not stated)	-2%	5%	19
Cc1cccc(C)c1NC(=O)c1ccc(-c2ccc(Cl)cc2Cl)o1	-14%	-8%	31
CC(C)(C)c1ccc(/C=N/NC(=S)NC2CCCCC2)cc1	-9%	13%	-12
CCN(CC)c1ccc(NC(=O)c2ccco2)cc1	-16%	-4%	15
CN1CCC(=NNC(=O)c2cn(-c3ccccc3)nc2-c2ccccc2)CC1	-3%	1.3µM*	?
CCn1cc(C(=O)NCCOC)c(=O)c2ccc(C)nc21	-27%	11µM*	-3
O=C(CN1C(=O)S/C(=C/c2ccc(N3CCOCC3)cc2)C1=O)N1CCOCC1	-11%	?	-7
CC(C)NC(=S)Nc1ccc2cn[nH]c2c1	-4%	?	-21
CCC(=O)Nc1ccc(C(=O)NNC(=O)Cc2ccccc2)cc1	3%	9%	3
CCN(CC)c1ccc(/C=N/NC(=O)c2ccco2)cc1	-29%	10µM*	-94*
COc1ccccc1NC(=O)CCC(=O)OCc1cccc([N+](=O)[O-])c1	/	20%	/
CC1=C(C)CC(C(=O)Nc2ccc(C(=O)N3CCOCC3)cc2)C(C(=O)O)C1 (configuration not stated)	/	-2%	/
Cc1cccc(NC(=O)c2ccc(C3SCC(=O)N3CCc3ccccc3)cc2)c1C (configuration not stated)	-22%	?	-3
Cc1nnc(SCC(=O)NNC(=O)c2ccccc2)n1-c1ccccc1	-4%	0%	-84*
CCn1c(Cc2ccccc2)nnc1SCC(=O)Nc1cc(C)on1	-10%	7%	-107*
CC1CCCCN1C(=O)Nc1ccccc1Cl (configuration not stated)	/	0%	/
CC(C)(C)Cc1nnc(NC(=O)CN2C(=O)c3ccccc3C2=O)s1	/	22µM*	/
O=C(CC(c1ccccc1)c1ccccc1O)N1CCCC1 (configuration not stated)	1.8µM*	-1%	-88*
COc1cccc(CN(Cc2ccco2)C(c2ccc(F)cc2)c2nnnn2C(C)(C)C)c1 (configuration not stated)	-21%	?	?
O=CN1CCN(C(=O)c2ccc([N+](=O)[O-])cc2)CC1	-4%	10%	18
SMILES	HPGD block	ALDH1A1 block	PNC inhibitor
O=C(COc1ncnc2c(Cl)cc(Cl)cc12)Nc1cc([N+](=O)[O-])ccc1Cl	-10%	2%	25
CC(C)C(=O)Nc1ccc(C(=O)Nc2nnc(C(C)(C)C)s2)cc1	/	8%	/
O=C(CCSc1ccc(Cl)c(Cl)c1)NC12CC3CC(CC(C3)C1)C2	-19%	-7%	52
Cc1c(C(=O)COC(C)(C)C)[nH]c2ccccc12	4.5µM*	6.3µM*	?
Nc1c(-c2ccccc2)cnn1C1CCS(=O)(=O)C1 (configuration not stated)	-4%	11%	-12
CCOC(=O)Cn1c(=O)oc2cc(S(=O)(=O)Nc3cccc(C)c3)ccc21	-3%	1%	?
Cc1ccc(S(=O)(=O)NNc2ccccc2)cc1	5µM*	5.6µM*	-16
COc1ccccc1OCCCN1C(=O)C(=O)c2cccc(C)c21	/	0%	/
CN(C)c1ccc(C(C#N)c2ccc(Cl)cc2)nn1 (configuration not stated)	/	-7%	/
CN(C(=O)Nc1cccc(C(F)(F)F)c1)C1CCCCC1	/	10%	/
COc1ccc(NC(=O)N(CCC(C)C)C(C)c2ccccn2)c(OC)c1 (configuration not stated)	-17%	14µM*	18
CN(C)c1ccc(C(=S)N2CCN(Cc3ccccc3)CC2)cc1	/	32µM*	/
O=C(Nc1ccc(F)cc1)N1CCC(c2nc3c(nnn3Cc3cccc(Cl)c3)c(=O)[nH]2)CC1	8.9µM*	12%	19
CC1=NCCN1S(=O)(=O)c1c(C(C)C)cc(C(C)C)cc1C(C)C	/	2.2µM*	/
COc1ccccc1C1CC(=O)NC(C)=C1C(=O)OC(C)C (configuration not stated)	/	4%	/
COc1ccc(S(=O)(=O)N(C)c2ccc(C(=O)NCC3CCCO3)cc2)cc1 (configuration not stated)	2.8µM*	-8%	?
COc1cc(NC(=S)Nc2cccc(C)n2)cc(OC)c1OC	/	5%	/
COc1ccc(N2CCN(C(=O)C3CC(O)CN3S(=O)(=O)c3ccc([N+](=O)[O-])cc3)CC2)cc1 (configuration not stated)	-2%	11%	36
Cc1cc(C)nc(NS(=O)(=O)c2ccc(NC(=O)c3ccc(S(=O)(=O)N4CC(C)OC(C)C4)cc3)cc2)n1 (configuration not stated)	-13%	-4%	-9
Cc1ccc(/C=C/C(=O)c2ccccc(=O)c2O)cc1C	-27%	?	-7
CC(C)[C@@H](CC(=O)N[C@@H]1CCCC[C@H]1C(=O)N[C@H](CC(=O)N[C@@H](CCC(=O)O)CC(=O)O)Cc1c[nH]c2ccccc12)NC(=O)C[C@H](Cc1c[nH]c2ccccc12)NC(=O)[C@@H]1CNCC[C@H]1N	-5%	-4%	/
CC(=O)OCCNc1cc(Sc2nc3ccccc3[nH]2)c2nonc2c1[N+](=O)[O-]	3.2µM*	10%	-19
Cn1nccc1-c1cc(Cl)cc(Cl)c1O	/	-10%	/
COC(=O)c1ccc(CN2CCN(C3CCCC3)C(CCO)C2)cc1 (configuration not stated)	/	10%	/
COCC(=O)N1CCC[C@@]2(CCN(C(=O)Nc3cccc(C#N)c3)C2)C1	-10%	-15%	/
SMILES	HPGD block	ALDH1A1 block	PNC inhibitor
O=c1[nH]cc(CS(=O)(=O)Cc2c[nH]c(=O)[nH]c2=O)c(=O)[nH]1	-7%	-12%[13.5 µM]	/
O=C(COC(=O)C1CC(=O)N(Cc2ccccc2)C1)c1ccc(Br)cc1 (configuration not stated)	-10%	1%	25
O=C(NCc1ccccc1)c1ccc(Oc2ccc(C(=O)NCc3ccccc3)cc2)cc1	13µM*	0%	5
CON1C(=O)C(=O)N(OC)C2CCCCC21 (configuration not stated)	-4%	17%	-13
CCN1C(c2ccc(F)cc2)=CS/C1=C(\C#N)c1nnc2n1-c1ccccc1SC2	?	13µM*	17
CCCCNC(=O)C(c1ccc(OCC(=O)OC)c(C(=O)OC)c1)N(CCC1=CCCCC1)C(=O)CCCCCN1C(=O)NC(c2ccc(-c3ccccc3)cc2)C(C(=O)OCc2ccccc2)=C1C (configuration not stated)	-6%	6%	/
CCc1c(C)sc(NC(=O)C2CCCO2)c1C#N (configuration not stated)	28µM*	16µM*	-26
CC(C)OC(=O)Cn1nnc(-c2ccccc2)n1	-3%	4%	-9
S=c1[nH]nc(-c2ccco2)n1/N=C/c1cccc(Cl)c1Cl	2µM*	-4%	46
O=C(CSc1nc2ccccc2c(=O)n1-c1ccc(Cl)cc1)N/N=C/C=C/c1ccccc1[N+](=O)[O-]	-4%	?	-27
COCCSc1ccccc1C(=O)Nc1ccccc1C#N	/	1%	/
CCn1cnc2c1c(=O)n(Cc1nnc3n1-c1ccccc1SC3)c(=O)n2Cc1ccccc1	-9%	-2%	34
Oc1ccc(C=Nc2ccc3ncccc3c2)c(O)c1	?	28µM*	12
O=C(N/N=C/c1c(F)cccc1Cl)c1ccc(Cn2cc(Br)cn2)o1	-19%	-5%	-114*
C#CCCCO/N=C1/C[C@@H](O)[C@@H](O)[C@@H]2[C@@H]3C(=O)N([C@@H](C)c4ccccc4)C(=O)[C@H]3CC[C@@H]12	/	8%[13.5 µM]	/
O=C(NCCc1ccccc1)c1cccnc1	-11%	10%	-3
Cc1ccccc1CSCC(=O)NCCSc1ccccn1	/	-5%	/
CCOc1ccccc1-n1nnnc1SCC(=O)NC(=O)Nc1ccc2c(c1)OCCO2	-15%	13µM*	5
